Screens (PubChem)
Compounds with a hit are over-represented: about 10% of the library has one in this group of screens.
VP16 counter: counter-screen for ROR gamma inhibitors: Gal4-VP16 reporter; Drosophila S2 Gal4-VP16 UAS-luciferase, luminescence, 20 h; Potency, µM (series often up to 53.6 µM), without a hit: at the highest dose activity, negative = inhibition, actives largely listed as inhibitors; 310,000 compounds, 3.5% hits; AID 2546;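 further: Gal4-VP16 expression switched on by copper sulfate through the metallothionein promoter; on the % scale 0 is the no-effect control and ±100 the full control effect; nearly all actives have a fitted effect of over 50% in size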
ELG1 repair inh: blocks ELG1-dependent DNA repair in HEK293T cells; Potency, µM (top dose mostly 46.1 µM), without a hit: at the highest dose activity change, negative = inhibition, actives largely listed as inhibitors; 330,000 compounds, 2.3% hits; HEK293T ELG1-luciferase reporter, luminescence, 16 h; DNA damage induced by 5-fluorouridine; further: on the % scale 0 is the no-effect control and ±100 the full control effect; nearly all actives have a fitted effect of over 55% in size
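5-Fluorouridine DNA damage + compound/DMSO, 2,000 cells/well, 16 h, 37 °C/5% CO2. ONE-Glo, 30 min RT, luminescence. Readout = decrease in reporter signal.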
SW480 rereplic: inducers of DNA re-replication in SW480 colon cancer cells | SW480 DNA re-replication, Hoechst DNA content imaging, 48 h | Potency, µM (titrated, usually from 46.1 µM), without a hit: top-dose re-replication activation, hits mostly activators | 340,000 compounds, 1.8% hits; further: % of control where 0% means no effect; nearly all actives have a fitted effect of over 55% in size
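DNA re-replication was detected as more nuclei of elevated Hoechst intensity after 48 hr exposure to compound (23 nL pinned per well of 250 cells).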
MCF10A rereplic: inducers of DNA re-replication in MCF 10A breast cells; MCF 10A DNA re-replication, Hoechst nuclear intensity, 48 h; Potency, µM (top dose mostly 46.1 µM), for the others: top-dose activity, positive = re-replication, most hits filed as activators; 350,000 compounds, 2.9% hits; AID 624296; further: % of control where 0% means no effect; nearly all actives have a fitted effect of over 50% in size
RORgamma inh: blocks mouse ROR gamma transcriptional activity; P51450; Drosophila S2 Gal4-RORgamma UAS-luciferase reporter, 20 h; Potency, µM (series often up to 53.6 µM), for the others: at the highest dose activity change, negative = inhibition, usual class: inhibitors; 310,000 compounds, 5.4% hits; further: on the % scale 0 is the no-effect control and ±100 the full control effect; nearly all actives have a fitted effect of over 60% in size
Target sequence (P51450 whole entry, looked up, the tested form may be a part): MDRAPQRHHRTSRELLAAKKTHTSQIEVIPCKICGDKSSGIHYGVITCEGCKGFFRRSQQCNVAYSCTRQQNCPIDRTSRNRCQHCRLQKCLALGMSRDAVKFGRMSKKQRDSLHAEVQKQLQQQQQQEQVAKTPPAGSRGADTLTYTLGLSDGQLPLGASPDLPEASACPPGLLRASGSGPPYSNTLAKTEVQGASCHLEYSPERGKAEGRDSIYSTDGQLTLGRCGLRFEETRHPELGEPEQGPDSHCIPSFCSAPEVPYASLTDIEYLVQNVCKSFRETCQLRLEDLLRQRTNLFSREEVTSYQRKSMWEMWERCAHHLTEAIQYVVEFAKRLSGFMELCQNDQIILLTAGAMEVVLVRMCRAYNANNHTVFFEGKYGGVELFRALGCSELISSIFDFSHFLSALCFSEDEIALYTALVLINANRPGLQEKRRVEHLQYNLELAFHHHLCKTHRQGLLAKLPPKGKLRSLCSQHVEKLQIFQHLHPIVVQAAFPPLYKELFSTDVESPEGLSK
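Compounds are pin-transferred onto Drosophila Schneider cells expressing a copper-inducible Gal4–ROR gamma transactivation domain fusion. After 1 hr, copper sulfate is added to 700 uM final; luciferase is read 20 hr later.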
Starred values were filed as active, the others as inactive; ? = inconclusive; . = no result shown; ! = not confirmed by another sample; [ ] = dose if it differs, or a comment. The call rests on the fitted dose curve; in most records, active means well fitted curve in the direction sought with a large enough effect; inconclusive means small, poorly fitted or top-dose-only effect, or another doubt; inactive means no such curve, though single readings can be large; an effect the other way counts as inactive or inconclusive. Potency means the concentration at half of the fitted maximal effect.

SMILES	VP16 counter	ELG1 repair inh	SW480 rereplic	MCF10A rereplic	RORgamma inh
CN(C)c1nc(N)c([N+](=O)[O-])c(NCCO)n1	-2.5%	13.9%	-3.5%	-0.2%	-10.2%
COc1ccc2c(=O)cc(-c3cccnc3)oc2c1OC	0.9%	9.2%	-12.6%	-10.8%	-6.4%
CSc1ccccc1NC(=O)CN1CCN(c2ccccn2)CC1	-2.6%	-25.2%	-2.5%	-20.4%	-1.2%
Cc1ccsc1/C=N/NC(=O)c1nnn(-c2nonc2N)c1C(C)C	17.8µM*	6.0%	-15.3%	-5.9%	11.2µM*
CC(C)(C)c1cc(CCC(=O)NN)cc(C(C)(C)C)c1O	2.6%	-10.1%	1.6%	0.5%	-35.1%
O=C(CCC(=O)Nc1nnc(C2CCCCC2)s1)NCc1ccccc1	2.4%	7.8%	-14.6%	-3.8%	-33.7%
C=CCn1c(SCC(N)=O)nnc1-c1cccc(Br)c1	-7.2%	-16.0%	-3.6%	0.7%	-3.0%
Cc1cc(C(=O)Nc2sc3c(c2C#N)CCC(C(C)(C)C)C3)no1 (stereo not given)	-3.9%	-3.4%	?	?	10.1%
Cc1nnsc1C(=O)NC1CCCc2c1cnn2-c1ccccc1F (stereo not given)	10µM*	?	-10.1%	?	16.6%
Cc1ccc(NC(=O)CSc2nc3ccccc3c(=O)n2CCCC(=O)N2CCCC2)cc1	-2.8%	-18.0%	?	5.7%	4.4%
COc1ccc(S(=O)(=O)N2CCCC2CNC(=O)C(=O)Nc2ccc(C)cc2)cc1 (stereo not given)	.	?	-84.1%	2.1%	.
O=C(c1ccc(F)cc1)C1CCN(C(=S)Nc2ccc(F)cc2)CC1	-15.9%	10.3µM*	-5.2%	1.9%	18.2%
O=C(CCC(=O)OCC(=O)c1cccc([N+](=O)[O-])c1)NC1CCCCC1	4.6%	0.1%	2.59µM*	3.0%	9.4%
CN1CCN(c2ncc3nc(-c4cccs4)c(=O)n(Cc4cccs4)c3n2)CC1	?	.	.	.	12.6µM*
C/C(=N\S(=O)(=O)c1ccc(C)cc1)NC(=S)Nc1ccccc1	-12.6%	14.4%	-27.3%	-19.7%	11.2µM*
C/C=C(/C(=C/C)c1ccc(O)cc1)c1ccc(O)cc1	-4.2%	-15.3%	?	4.61µM*!	30.1%
CN(CCC#N)C(=O)COC(=O)c1ccccc1C(=O)c1ccc(Cl)c([N+](=O)[O-])c1	4.0%	20.3%	22.6%	9.2µM*	-2.5%
COc1ccc2[nH]c3c(c2c1)CCN1C(=O)N([C@@H](C)C(=O)NCc2ccc(C)cc2)C(=O)[C@]31C	-4.3%	12.3%	11.6%	-6.2%	-17.7%
COCCN(C(=O)COC(=O)C1(c2ccccc2)CC1)c1c(N)n(CC(C)C)c(=O)[nH]c1=O	.	-1.9%	3.0%	-1.2%	.
Nc1ccc(C(=O)N/N=C\C=C\c2cccc([N+](=O)[O-])c2)cc1	-11.0%	-5.5%	3.8%	1.5%	?
COc1ccc(Br)cc1CN1CCCC(C(=O)N2CCCCC2)C1 (stereo not given)	-0.5%	-10.3%	1.6%	15.0%	14.4%
CCOC(=O)Cc1csc(NS(=O)(=O)c2ccc(Cl)cc2)n1	-6.7%	-2.3%	3.9%	4.6%	4.5%
CCCCc1c(C)c(C#N)c2nc3ccccc3n2c1NCCN(C)C	-12.1%	-21.6%	?	23.1µM*	-14.1%
CCN=c1scc(-c2ccco2)n1/N=C/c1ccc(O)cc1	0.501µM*	?	2.5%	23.1µM*	0.1µM*
COc1ccc(NS(=O)(=O)c2ccc(F)c(Cl)c2)cn1	-2.5%	-8.5%	1.0%	4.4%	?
N#Cc1c(N)nc(SCc2ccncc2)c(C#N)c1-c1cccs1	.	5.17µM*	?	?	-28.8%[0.365 µM]
Cc1cccn2c(=O)c3cc(C(=O)NCC4CCCO4)c(=N)n(C4CCCC4)c3nc12 (stereo not given)	1.0%	-5.0%	18.4µM*	?	?
Cc1cc(C)nc(SCC(=O)OC(C)C(=O)Nc2ccccc2)n1 (stereo not given)	0.0%	-13.9%	-4.6%	7.0%	23.3%
O=C(N/N=C/c1sc(=O)n(Cc2ccc(Br)cc2)c1Cl)c1ccco1	?	-18.2%	-30.5%	18.4µM*	11.2µM*
CN(C)S(=O)(=O)c1ccc(C(=O)N2CCN(S(=O)(=O)c3cccs3)CC2)cc1	9.3%	?	1.7%	-0.5%	3.5%
